eIF4H inh – human eIF4H binding inhibitors, primary screen, translation initiation inhibitor project, biochemical, uHTS, fluorescence polarization; 290,000 compounds, 0.94% hits; inhibition, % at 35 µM; eIF4H fluorescence polarization binding assay;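 also: calls also rest on retests at 20 µM and on dose response follow-up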
PABP FP inh – PABP poly(A) RNA binding inhibitors, primary screen, biochemical, fluorescence polarization, uHTS; calls only at 35 µM; Polyadenylate-binding protein 1 (Homo sapiens), P11940; 290,000 compounds, 1% hits;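 also: calls also rest on retests at 20 µM and on dose response follow-up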
MLLE-PAM2 inh – inhibitors of PABP1 MLLE–PAM2 peptide binding, primary screen, biochemical, fluorescence polarization, FITC-PAM2, GST-MLLE; Polyadenylate-binding protein 1 (Homo sapiens), P11940; inhibition, % at 20 µM; 360,000 compounds, 0.36% hits; AID 588489, 2011; in the data active = inhibition above about 35%, passing the limit was not always enough;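 also: plate controls were DMSO wells with GST-MLLE for no effect and wells lacking GST-MLLE protein for full effect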
eIF4E-4G inh – eIF4E–eIF4G protein interaction inhibitors, primary screen, biochemical, uHTS, TR-FRET, eIF4GI fragment. inhibition, % at 21.7 µM. Eukaryotic translation initiation factor 4E (Mus musculus) + Eukaryotic translation …. 220,000 compounds, 0.37% hits. TR-FRET eIF4E-eIF4GI(517-606) binding, 2 h;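 active = inhibition above about 30%, limit read from the data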;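 also: 0% = full FRET control wells and 100% = background wells lacking eIF4GI fragment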
Numbers without * were called inactive; i = inactive; ? = inconclusive; . = not tested or not shown; + = active, no number; [ ] = dose if it differs, or a comment. A selection: hits, their analogues and other compounds. The true share with any hit is near 1.5%. Unless noted, no rule for the calls is given here.

SMILES	eIF4H inh	PABP FP inh	MLLE-PAM2 inh	eIF4E-4G inh
CN1CC=C2C(C#N)=C(N)C(C#N)(C#N)[C@H](c3ccoc3)[C@H]2C1	?	?	139	-5
NC(=O)C1CCN(C(=O)COc2ccc(Nc3ccccc3)cc2)CC1	-1	i	11	96*
CCOC(=O)C1(C)CCN1C(=O)c1ccc(OC)c(C(F)(F)F)c1 (configuration not stated)	.	.	14	.
CCN(CC)c1ccc(C=NN2CCCCCC2)cc1	.	.	-31	.
O=[n+]1c2c(n([O-])c3cc(Br)ccc31)CCCC2	-1	i	-2	4
CNc1ccc(Cl)cc1C(N)=O	-6	+	-14	-2
c1ccc(C2=NNC(c3ccccn3)=NN2)nc1	7	i	43*	.
CCOc1ccc2c(c1)-c1c(ssc1=S)C(C)(C)N2C(=O)CSC1=NCCS1	1	i	46*	10
Cc1cccc(C)c1NC(=O)CN(C)C(=O)c1cccc(S(=O)(=O)N2CCN(c3ccccc3)CC2)c1	71	+	2	.
Cc1cccc(C)c1NC(=O)CN1C(=O)S/C(=C\c2cccn2C)C1=O	-12	i	3	-22
CCCc1ccc(C(O)c2ncc(-c3ccccc3C)[nH]2)cc1 (configuration not stated)	.	.	-4	.
O=C(NCc1cccc(Cl)c1)c1cnccn1	34*	i	3	-3
CC(c1ccccc1)n1ccnc1CO (configuration not stated)	.	.	7	.
CCOc1cccc(=O)c2c(C)n(Cc3ccco3)c(C)c12	95*	+	-18	-5
CC(C)CSC1=NSC2=NC(=O)/C(=C\c3cccs3)C(=N)N12	51*	i	-26	1
COc1ccc(OCc2nc(N)nc(Nc3ccccc3)n2)cc1	-9	i	-10	6
CN(CC(=O)Nc1ccc(Cl)c(Cl)c1)CC(=O)N1CCc2ccccc21	.	.	-10	.
Cc1cccc(S(=O)(=O)N(C)C[C@H]2OCc3cnnn3CCCC(=O)N([C@H](C)CO)C[C@@H]2C)c1	.	.	-8	.
COc1ccccc1-c1csc(C(C)(O)c2ccccc2)n1 (configuration not stated)	.	.	2	.
O=C(N/N=C/C=C/c1ccco1)c1ccccc1Cl	78*	+	0	2
O=C(O)/C=C/c1cccnc1	4	i	14	-1
COc1ccc(C(=O)CSc2nnc(-c3ccco3)n2C)cc1	-1	i	-3	5
Fc1ccc(NCc2cccnc2)cc1F	?	?	48*	-5
COc1ccc(S(=O)(=O)N(C)C[C@H]2OCc3cnnn3CCCC(=O)N([C@H](C)CO)C[C@@H]2C)cc1	.	.	0	.
CC(=O)Nc1ccc(C(=O)N2CCCCC2c2cc(C(=O)NCc3cccnc3)no2)cc1 (configuration not stated)	.	.	21	.
SMILES	eIF4H inh	PABP FP inh	MLLE-PAM2 inh	eIF4E-4G inh
N#CC12COC3(CCCCC3C1(C#N)C#N)OC2=N (configuration not stated)	?	?	49*	-3
O=c1[nH]c2ccccc2nc1/C=C/c1ccccc1	44	i	-14	0
COc1ccc(C(=O)Nc2ccccc2C(=O)Nc2ccccc2C(=O)O)cc1	-9	i	-5	.
CCCc1c(C(=O)N/N=C(\C)c2ccc(CC(C)C)cc2)nnn1-c1nonc1N	.	.	6	.
CN1C(=O)[C@H]2[C@@H](c3ccc(C(F)(F)F)cc3)N[C@]3(CCCN(Cc4ccc(C(F)(F)F)cc4)C3=O)[C@H]2C1=O	.	.	1	.
Cc1ccccc1Cn1ccc(NC(=O)c2nn3cccnc3c2Cl)n1	9	i	-118	1
COc1cc(NS(=O)(=O)c2ccc(NC(=S)NC(=O)c3sc4ccccc4c3Cl)cc2)nc(OC)n1	7	i	48*	-3
Cc1c(C(=O)NC(=S)Nc2ccc3c4c(cccc24)CC3)cccc1[N+](=O)[O-]	26	i	42*	3
O=C(N/N=C/c1ccc(-c2ccccc2[N+](=O)[O-])o1)c1cncc(Br)c1	10	i	19	-2
COC(=O)c1c(NC(=S)Nc2cc(OC)c(Cl)cc2OC)sc2c1CCCCC2	8	i	47*	19
CC(C)CC(=O)NC(=S)NNC(=O)c1ccc(NC(=O)C2CCCCC2)cc1	61*	+	1	-1
CCOC1=C2CN(S(=O)(=O)c3ccc(C)cc3)[C@H](c3cccc(Cl)c3)C[C@H]2[C@H]2C(=O)N(c3ccccc3)C(=O)[C@H]2C1	.	.	-7	.
COC(=O)[C@]1(C)N[C@H](CN(C)C(=O)c2ccc(F)cc2)[C@@H]2C(=O)N(C)C(=O)[C@@H]21	.	.	-17	.
O=C(c1ccccc1C(=O)N1CCN(c2ccccc2)CC1)N1CCN(c2ccccc2)CC1	127*	+	86	7
CN(C)c1ccc(-c2nnc(-c3ccc(S(=O)(=O)C(F)F)cc3)o2)cc1	68*	+	-63	-32
CCN(CC)C(=O)c1ccc(/C=C/c2c[nH]c3ccccc23)[n+](C)c1	?	i	-163	-2
O=[n+]1c2c(n([O-])c3cc(F)c(F)cc31)CCCC2	66*	i	16	10
COc1ccc(N2C(=O)CC(C#N)=C2N)cc1	2	i	6	-2
COC(=O)/C=c1/s/c(=C(\C#N)C(=O)NCc2ccco2)n(-c2ccc(C)cc2)c1=O	101*	+	-105	0
COc1ccc2[nH]c(=O)c(CNc3ccccc3)cc2c1	5	i	4	-1
C[C@H](CO)N1C[C@H](C)[C@@H](CN(C)C(=O)c2cnccn2)Oc2cc(C#CCC3CCCC3)ccc2S1(=O)=O	.	.	-73	.
CCCCN(C)C(=O)c1sc(=O)n(Cc2ccc(Cl)c(Cl)c2)c1C	.	.	-5	.
COc1ccc2oc(=Nc3cc(F)ccc3F)c(C(N)=O)cc2c1	+	+	12	-8
CCOC(=O)c1ccc(S(=O)(=O)N2CCC(C(=O)NCC3COc4ccccc4O3)CC2)cc1 (configuration not stated)	.	.	-26	.
CNCc1ccccc1Sc1ccc(O)c(O)c1	36	i	40*	23
SMILES	eIF4H inh	PABP FP inh	MLLE-PAM2 inh	eIF4E-4G inh
Cc1ccccc1NC(=O)/C(C#N)=C\c1cc(C)n(-c2ccc(C(=O)O)cc2)c1C	?	+	-14	5
CCOC1=C2CN(S(=O)(=O)c3ccc(C)cc3)[C@@H](c3ccccc3)C[C@H]2[C@H]2C(=O)N(c3ccccc3)C(=O)[C@H]2C1	.	.	49*	.
CSc1nc(N2CCN(CCO)CC2)c2sc3nc(-c4ccco4)c4c(c3c2n1)CCC4	98*	+	.	.
CCOC(=O)Cc1csc(NC(=S)NC(=O)c2ccccc2Br)n1	5	i	39*	11
Cn1c(SCC(=O)N2CCOCC2)nnc1-c1cccc(NC(=O)c2ccccc2)c1	.	.	-111	0
C[C@H]1Cn2cnc(C(=O)Nc3cccc(Cl)c3)c2C(=O)N1	.	.	0	.
